Source: PubChem BioAssay (EPA / NIEHS)
Active and inactive are the calls of the source. The calls were made as follows: active = hit-call score of the fitted dose curve at least 0.9, where 1 is the maximum; inactive = score below 0.9.

experiment: CCTE_Padilla_ZF_Score.Living: CCTE's 144 Hour Post-fertilization zebrafish Assay Score for Viability, Padilla Lab (AID 2284410);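 also: larval death at 6 dpf judged by absent heartbeat or coagulation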
Description: CCTE_Padilla_ZF_Phenotype_Score is a whole embryo, multiplexed assay using zebrafish ova exposed for 144 hours post fertilization on a 96-well plate.CCTE_Padilla_ZF_Score.Living is one of one assay component(s) measured or calculated from the CCTE_Padilla_ZF_Phenotype_Score assay. It is designed to make measurements of zebrafish development as detected with brightfield microscopy of developing zebrafish embryos.Data from the assay component CCTE_Padilla_ZF_Score.Living was analyzed into 1 assay endpoints. This assay endpoint, CCTE_Padilla_ZF_Score.Living, was analyzed in the positive analysis fitting direction relative to DMSO as the negative control and baseline of activity. Using a type of viability reporter, gain-of-signal activity can be used to understand changes in developmentals as they relate to the whole embryo. To generalize the intended target to other relatable targets, this assay endpoint is annotated to the zebrafish development intended target family, where the subfamily is embryonic mortality.
Zebrafish husbandry: Wild type adult zebrafish (Danio rerio; undefined outbred stock obtained from Aquatic Research Organisms, Hampton, NH, 03842) were housed in an AAALAC-approved animal facility at 28C with a 14:10 h light: dark cycle (lights on at 08:30 h). Adult fish (2-3 females per male; density = 15-20 adults per tank) were kept in one of several 9-liter (L) flow-through colony tanks (Aquaneering Inc., San Diego, CA). All adults in a colony tank were placed in a 2 L (static) breeding tank (Aquatic Habitats, Apopka, FL) one hour prior to light onset. Typically, adults from two to three colony tanks were mated on the same day. Two hours after light onset the adults were returned to the colony tank. All embryos were gathered from each breeder tank, pooled, and placed in a 28C water bath for 2 h, followed by two washes with 0.06% bleach (v/v) in 10% Hanks' Balanced Salt Solution (13.7 mM NaCl 0.54 mM KCl, 25 uM Na2HPO4, 130 uM CaCl2 100 um MgSO4 and 420 um NaHCO3,), hereafter referred to as Hanks' solution, for 5 min in order to remove any residual bacteria or fungi. Immediately following washing, the embryos were examined, and healthy embryos were separated from dead or unfertilized eggs and moved into fresh Hanks'. Chemical exposures: Zebrafish embryos were exposed in 96-well plates. Between 6- and 8-hours post fertilization (hpf), healthy embryos (with chorions) were transferred, one embryo per well, into 96 well (0.5 mL) microtiter plates (Cell Culture-Treated, Flat-Bottom Microplate 96 well [Corning Costar, Kennebunk, ME; Cat 09-761-145]) filled with 200 uL of Hanks' solution. A random number generator was used to assign the order in which the rows of embryos were plated in 96 well plates each week. After plating, the embryos were dosed with 0.8 uL of the chemical dosing solution then immediately sealed with AlumaSeal II (Excel Scientific Inc, Victorville, CA) to prevent volatilization of the chemicals, and then placed in a leakproof secondary container. These containers were placed in an incubator maintained on a 14:10 h light: dark cycle at 26C for rearing. On 5 dpf, live larvae were gently moved out of the plate with test chemicals and into a new 96 well mesh plate (Millipore Corp., Bedford, MA) with just the Hanks' solution. Once within the mesh well plate, the animals were rinsed with 400 uL of fresh Hanks' three times, and then the plates were covered with a non-adhesive material (Microseal A, BioRad, Hercules, CA), plate lid added, and then plate sides wrapped in Parafilm (PM992, Bermis Company, Neenah, WI), and returned to the incubator. […]

Structure (SMILES) | outcome | AC50
COC(=O)C(F)(F)C(F)(F)OC(F)(C(F)(F)F)C(F)(F)OC(F)=C(F)F (centres undefined) | inactive | 
NC(=O)C(F)(F)C(F)(F)F | inactive | 
FC(F)(F)C(F)(C(F)(F)F)C(F)(F)C(F)(F)CC1CO1 (centres undefined) | inactive | 
OCC(F)(F)OC(F)(F)C(F)(F)OC(F)(F)C(F)(F)OC(F)(F)CO |  | 32.1 µM (active)
O=S(=O)(F)C(F)(F)C(F)(F)C(F)(F)C(F)(F)C(F)(F)C(F)(F)C(F)(F)C(F)(F)F | inactive | 
CC(O)C(F)(F)C(F)(F)F (centres undefined) | inactive | 
O=C(O)C(F)(F)C(F)(F)C(=O)O | inactive | 
OCC(F)(F)OC(F)(F)C(F)(F)OC(F)(F)CO | inactive | 
O=C(O)C(F)(OC(F)(F)C(F)(F)C(F)(F)F)C(F)(F)F (centres undefined) | inactive | 
C=CC(=O)OCC(F)(F)C(F)F |  | 20.7 µM (active)
O=C(O)C(F)(F)OC(F)(F)C(F)(F)OC(F)(F)C(=O)O | inactive | 
O=C(O)C=CC(F)(C(F)(F)F)C(F)(F)F | inactive | 
O=C(O)C(F)(F)OC(F)(F)C(F)(F)OC(F)(F)F | inactive | 
OCC(F)(F)OC(F)(F)C(F)(F)OC(F)(F)C(F)(F)OC(F)(F)F |  | 88.8 µM (active)
